GluA2 TARP mod – modulators of AMPA receptor GluA2-stargazin complexes; O88602+P19491; HEK293 GluA2+stargazin, membrane potential dye (FDSS), glutamate EC50; hits were called plate by plate, in both directions; calls only at 30 µM; 40,000 tested, 3.5% active; AID 1259245;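 active means any of four per-well response measures lying three or more SD from its plate-wide compound average, in either direction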
Target sequence (O88602 whole entry, looked up): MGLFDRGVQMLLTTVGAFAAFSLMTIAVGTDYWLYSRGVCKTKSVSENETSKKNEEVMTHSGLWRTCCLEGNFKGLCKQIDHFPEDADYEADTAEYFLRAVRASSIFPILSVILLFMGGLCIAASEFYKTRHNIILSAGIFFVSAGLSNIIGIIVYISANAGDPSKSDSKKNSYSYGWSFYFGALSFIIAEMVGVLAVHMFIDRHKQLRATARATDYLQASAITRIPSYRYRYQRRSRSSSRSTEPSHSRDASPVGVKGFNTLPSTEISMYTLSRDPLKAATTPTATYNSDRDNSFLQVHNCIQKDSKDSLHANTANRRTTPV
Target sequence (P19491 whole entry, looked up): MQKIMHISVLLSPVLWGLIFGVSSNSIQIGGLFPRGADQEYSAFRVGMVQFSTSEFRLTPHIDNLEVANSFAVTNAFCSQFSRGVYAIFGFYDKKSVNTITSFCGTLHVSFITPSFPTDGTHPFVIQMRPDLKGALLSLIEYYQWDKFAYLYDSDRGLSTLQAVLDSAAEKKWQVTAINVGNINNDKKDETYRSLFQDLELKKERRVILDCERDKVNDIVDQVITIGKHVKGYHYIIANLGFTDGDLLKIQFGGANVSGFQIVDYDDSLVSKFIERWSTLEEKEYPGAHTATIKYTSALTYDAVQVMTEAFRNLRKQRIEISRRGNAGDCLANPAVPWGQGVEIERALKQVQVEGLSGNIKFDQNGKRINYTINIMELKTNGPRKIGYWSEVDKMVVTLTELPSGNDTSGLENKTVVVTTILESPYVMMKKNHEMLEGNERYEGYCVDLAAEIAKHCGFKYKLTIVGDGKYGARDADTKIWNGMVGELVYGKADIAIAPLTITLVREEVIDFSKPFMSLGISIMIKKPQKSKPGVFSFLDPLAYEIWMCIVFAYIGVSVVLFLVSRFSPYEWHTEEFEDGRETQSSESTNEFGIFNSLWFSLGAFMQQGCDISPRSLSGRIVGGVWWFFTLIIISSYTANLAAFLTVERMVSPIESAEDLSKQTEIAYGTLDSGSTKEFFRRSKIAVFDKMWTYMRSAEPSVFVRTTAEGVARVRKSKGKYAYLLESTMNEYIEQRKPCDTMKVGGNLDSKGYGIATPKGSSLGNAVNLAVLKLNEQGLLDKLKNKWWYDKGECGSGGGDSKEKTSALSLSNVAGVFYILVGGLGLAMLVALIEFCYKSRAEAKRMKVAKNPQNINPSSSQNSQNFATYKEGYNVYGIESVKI
GIRK2 act – GIRK2 channel activators by thallium flux | P48051 | HEK293 GIRK2/NPY4 cells, thallium flux fluorescence | activation (% efficacy), % for hits at 37.5 µM | 34,000 tested, under 10 active | AID 1259324;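 active means primary screen hit, no activity in plain HEK293 cells, and in GIRK2-only cells above 5% efficacy rising with concentration; inactive means the rest, including fluorescent compounds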;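 further: efficacy is normalized control-subtracted fluorescence 15 s after thallium addition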
Starred values were filed as active, the others as inactive; i = inactive; nt = no result given; + = active, no number; ! = not confirmed by another sample. This is one part of a sample in which hits are shown more often than they occur.

SMILES | GluA2 TARP mod | GIRK2 act
O=S(=O)(c1ccc(Oc2ccccc2Cl)cc1)N1CCCCC1 | i | nt
COc1cccc(OC)c1C(=O)Nc1ccc([N+](=O)[O-])cn1 | i | nt
CS(=O)(=O)N1CCN(C(=O)C2CC(=O)c3ccccc32)CC1 (stereo not given) | i | i
COc1ccc(N(CC(=O)N2CCc3ccccc32)S(=O)(=O)c2cccnc2)cc1 | i | i
C=CCNS(=O)(=O)CCCOc1ccc2c(c1)OCO2 | i | i
C=CCNC(=O)Cn1cc(OC)c(=O)cc1CSc1nnnn1C | i | i
N#C/C(=C\N1CCCC1)C(=O)Nc1cccc(Cl)c1 | i | i
CN1CCN(Cc2ccc(NC(=O)Nc3cccc(Cl)c3)cc2)CC1 | i | i
O=[N+]([O-])c1ccc(NS(=O)(=O)c2ccc3ccccc3c2)cc1 | + | nt
COc1cccc(C(CNC(=O)C(=O)Nc2cc(C)nc3ccccc23)N2CCOCC2)c1 (stereo not given) | i | i
O=C(COc1ccccc1C1CC(c2ccccc2)=NN1C(=O)c1ccccc1)NCCO (stereo not given) | + | nt
COc1ccc(-c2cc(OCC(=O)Nc3ccc(OC)cc3OC)c3ccccc3n2)cc1 | i | i
Cc1ccc(S(=O)(=O)Nc2nc(CCC(=O)NCc3ccc(F)cc3)cs2)cc1 | i | i
COc1cccc2cc(C(=O)NCC3CCN(c4ncccn4)CC3)c(=O)oc12 | + | i
CCOc1ccc2ccccc2c1C(=O)NCc1ccsc1 | + | i
Cn1cccc1C(O)CNC(=O)C(=O)NCc1ccccc1Cl (stereo not given) | i | i
COc1cc(/C=C2\SC(=S)N(c3ccc4c(c3)OCO4)C2=O)cc(OC)c1OC | i | nt
O=c1ccc(-c2cccs2)nn1CCCNS(=O)(=O)c1cccc(C(F)(F)F)c1 | + | i
O=C(Nc1nc(CC(=O)N2CCc3ccccc3C2)cs1)c1ccc[nH]c1=O | i | i
CCOc1ccc(S(=O)(=O)Nc2cc(Cl)ccc2O)cc1C | i | i
CC(C)(C)c1ccc(C(=O)N2CCC3(CC2)CC(=O)c2ccccc2O3)cc1 | i | nt
CC(C)N1CCc2c(sc(NC(=O)c3ccc(Cl)s3)c2-c2nc3ccccc3s2)C1 | + | nt
COC(=O)C1=C(CS(=O)(=O)c2ccc(F)c(Cl)c2)NC(=O)NC1c1ccccc1 (stereo not given) | i | nt
COC(=O)c1ccc2occ(-c3oc4ccc(C(=O)OC)cc4c3O)c2c1 | + | i
COc1ccc(NC(=O)C(=O)NCC(c2cccc3ccccc23)N2CCCC2)c(OC)c1 (stereo not given) | nt | i
SMILES | GluA2 TARP mod | GIRK2 act
CCc1ccc(Oc2cc(N3CCC(C(=O)NCc4ccccc4F)CC3)ncn2)cc1 | + | i
COc1ccc(SCCC(=O)Nc2ccc3c(c2)C(=O)NC3=O)cc1 | + | i
Cc1ccnc(NS(=O)(=O)N2CCCCCC2)c1 | i | i
O=C(c1ccccc1C(F)(F)F)N1CCN(c2ncnc3c2nnn3-c2ccccc2)CC1 | i | nt
CCOc1ccc(NC(=O)C(=O)Nc2ccc(C)cc2[N+](=O)[O-])cc1 | i | nt
Cc1ccc(C(=O)Nc2nnc(-c3cccs3)o2)cc1 | i | nt
O=C(CC1C(=O)NCCN1C(=S)NC(=O)c1cccc([N+](=O)[O-])c1)OCC1CCCO1 (stereo not given) | i | nt
COc1cccc(NC(=O)C(=O)Nc2ccccc2[N+](=O)[O-])c1 | i | nt
CCCCOc1ccc(C(=O)Nc2nnc(-c3ccc(OC)c(OC)c3)o2)cc1 | i | i
O=C(CCSc1ccccc1)N1CCC(c2nnc(-c3ccco3)s2)CC1 | i | i
Cc1ccc(S(=O)(=O)N2CCCc3ccc(NS(=O)(=O)c4ccc(F)cc4)cc32)cc1 | + | i
O=S(=O)(c1ccc(Oc2ccccc2)cc1)N1CCN(c2ccc3nncn3n2)CC1 | i | i
COC(=O)C(C)n1c(C)c(C)n2c3c(=O)n(C)c(=O)n(C)c3nc12 (stereo not given) | + | i
COc1ccc(NC(=O)C(=O)NCC(c2cccs2)N(C)C)c(OC)c1 (stereo not given) | i | i
CCOc1ccc(OCCNC(=O)Cc2cccc3ccccc23)cc1 | i | i
CCOc1cccc2sc(NC(=O)c3c(C)cnn3C)nc12 | nt | i
CCOC(=O)c1csc(NC(=O)c2ccc(=O)n(Cc3cccc(F)c3)n2)n1 | + | i
COc1ccc(C(=O)NCCOc2cc(C)cc(C)c2)c(OC)c1 | + | i
CC(=O)c1ccc(NC(=O)CSC2=NS(=O)(=O)c3ccc(C)cc3N2)cc1 | i | i
CCOc1ccc2ccccc2c1C(=O)NCC(c1ccc(OC)cc1)N1CCOCC1 (stereo not given) | + | nt
Cc1ccc(S(=O)(=O)N(CC(O)CNCCC(=O)O)c2ccc(F)cc2)cc1 (stereo not given) | i | i
Cc1nnc(NC(=O)Cc2csc(SCC(=O)c3ccccc3)n2)s1 | nt | i
COc1ccc(-c2cc(CC(=O)NCc3cccs3)no2)cc1OC | i | i
O=C(NCC(O)Cc1ccccc1)Nc1cccc(C(F)(F)F)c1 (stereo not given) | + | i
O=C(CCSc1ccccc1)N1CCC(Cn2cnc3ccccc32)CC1 | i | i
SMILES | GluA2 TARP mod | GIRK2 act
Cc1cc(C(=O)Nc2nccs2)nn1C(C)C | i | i
O=S(=O)(NCC1COC2(CCCCC2)O1)c1ccc(Cl)cc1 (stereo not given) | + | i
CCOC(=O)c1c(SCC(=O)Nc2ccc(OC)cc2)nc(=O)[nH]c1C | i | i
CC(C)CCN(CC(O)CON=C1c2ccccc2-c2ccccc21)S(C)(=O)=O (stereo not given) | i | i
COc1cc(NC(=O)c2c(F)cccc2Cl)ccc1N1CCCCC1=O | i | nt
COCC(C)(O)CNC(=O)c1c(F)cccc1F (stereo not given) | + | i
COc1cc(/C=C2\SC(=S)N(c3ccc(O)cc3)C2=O)cc(OC)c1OC | i | nt
O=C(Nc1ccccc1)c1ccc(C(=O)Nc2ccccc2)nc1 | i | nt
COc1cccc(/C=C2/SC(=S)N(c3ccc4c(c3)OCO4)C2=O)c1OC | + | nt
COc1cn(-c2ccc(F)cc2)nc1C(=O)NCCCn1ccnc1 | + | i
COc1cccc2sc(NC(=O)c3cccc(S(=O)(=O)C(C)C)c3)nc12 | i | i
O=C(CSc1ccc(F)cc1)NCC1CCN(C(=O)c2ccccc2F)CC1 | + | i
COc1ccccc1NC(=O)CSc1nc(-c2ccccc2)[nH]c1S(=O)(=O)c1ccccc1 | + | i
NC(=O)CSc1nc(-c2ccccc2)c(NC(=O)CC2CCCC2)s1 | + | i
COc1ccc(S(=O)(=O)NCC(C)(O)c2ccc(-c3ccccc3)cc2)c(C)c1 (stereo not given) | i | i
COc1ccc(-c2cc(=O)n(CC(=O)NCc3cccs3)cn2)cc1 | nt | i
CN(C)c1ccc(-c2oc3ccccc3c(=O)c2O)cc1 | + | nt
O=C(NCCOc1ccc2nnc(-c3ccccc3)n2n1)Nc1ccc(Cl)c(Cl)c1 | i | i
CN1C(=O)Cc2cc(NC(=O)Nc3cccc(Cl)c3)ccc21 | + | i
COc1ccccc1N1CCN(C(=O)c2nn(-c3ccc(F)cc3)cc2OC)CC1 | i | i
O=C(c1ccc(F)cc1F)N1CCN(c2ccc3nnc(-c4ccco4)n3n2)CC1 | i | i

Screens deposited in PubChem BioAssay by several laboratories.
